Assay outcomes: PubChem BioAssay, National Center for Advancing Translational Sciences (NCATS)
Only some compounds are listed: those with a hit (about 11% of all), similar ones and a draw of the others.
HPGD inh = inhibitors of human 15-hydroxyprostaglandin dehydrogenase (HPGD); Potency, µM, hits mostly inhibitors; AID 894; purified HPGD, NADH fluorescence kinetic, PGE2 substrate; hit rate 4.3% among 150,000; P15428
Target sequence (P15428 whole entry, looked up): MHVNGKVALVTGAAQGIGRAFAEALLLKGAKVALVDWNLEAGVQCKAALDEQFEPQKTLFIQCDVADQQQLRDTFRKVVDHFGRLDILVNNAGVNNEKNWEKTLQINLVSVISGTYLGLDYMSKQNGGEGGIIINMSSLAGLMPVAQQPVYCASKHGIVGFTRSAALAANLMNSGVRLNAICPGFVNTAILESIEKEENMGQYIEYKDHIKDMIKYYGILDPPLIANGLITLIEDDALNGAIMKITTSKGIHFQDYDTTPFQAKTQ
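NADH formation kinetics: reaction with 30 uM PGE2 and 1 mM NAD+ (final), 20 nM enzyme, Tris-HCl pH 8 with Tween 20, after 15 min compound preincubation at room temperature. Fluorescence change, last versus first of five reads.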
PNC inhibitor = perinucleolar compartment assembly inhibition | activity change (PNC), negative = inhibition, % at 10 µM | PC3M PTB-GFP, PNC prevalence imaging, 16 h; active compounds read low | hit rate 3.1% among 140,000;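 active = readout at or below -70, meaning at least 70% loss of cells showing the perinucleolar compartment, a nuclear body marking cancer cells; inconclusive = readout between -30 and a set limit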
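Compounds are pinned in duplicate onto adhered PC3M cells stably expressing GFP-tagged PTB and incubated 16 h at 37 C. Cells are then fixed, nuclei stained with Hoechst, and PNC-positive cells counted.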
ALDH1A1 block = inhibitors of human aldehyde dehydrogenase 1A1 | Purified ALDH1A1, NADH fluorescence, propionaldehyde substrate | Potency, µM (doses to about 75.3 µM), usual class: inhibitors | AID 1030 | hit rate 7.3% among 220,000 | P00352
Hits are given with their value; [ ] = another dose, or the depositor's remark. Unless noted, calls come from the whole dose curve; as a rule, active = well fitted inhibition curve with a large enough effect (not every such curve was filed as active); inconclusive = small, poorly fitted or top-dose-only effect, or another doubt; inactive = no such curve, though single readings can be large or run the other way.

For CCOC(=O)C1C(=O)CC(C)(O)C(C(=O)OCC)C1c1ccco1 (stereo unspecified) the results were HPGD inh inactive, PNC inhibitor inactive and ALDH1A1 block inactive.
`CCOC(=O)CSc1nc2c(c(=O)[nH]c(=O)n2C)n1CCCc1ccccc1` gave HPGD inh inactive, PNC inhibitor -108.0 and ALDH1A1 block inactive.
For O=C(Nc1ccc2c(c1)OCCO2)c1ccccc1F the results were HPGD inh inconclusive, PNC inhibitor inactive and ALDH1A1 block inactive.
For O=C1CC(SC(=Nc2ccccc2)Nc2ccccc2)C(=O)N1c1cccc(Cl)c1 (stereo unspecified) the results were HPGD inh inactive, PNC inhibitor inactive and ALDH1A1 block inactive.
Screening CCSc1nnc([C@@H]2CCCN2C(=O)OC(C)(C)C)o1 returned HPGD inh inactive, PNC inhibitor inactive and ALDH1A1 block inconclusive.
COC(=O)c1cnc(SCc2ccc([N+](=O)[O-])cc2)n1C was read as ALDH1A1 block inactive.
`CCCCCOC(=O)c1[nH]c2c(c1C)C(=O)CC(c1ccco1)C2` (stereo unspecified) gave HPGD inh inactive, PNC inhibitor inactive and ALDH1A1 block 28µM.
For COc1ccccc1CNc1ncncc1-c1ccccc1Cl the results were ALDH1A1 block inactive.
`CCOC(=O)/C=C/C(=O)Nc1cccc([N+](=O)[O-])c1` gave HPGD inh 1.58µM, PNC inhibitor inactive and ALDH1A1 block inactive.
Screening O=S(=O)(Nc1nc2c(s1)CCCC2)c1ccc(F)cc1 returned HPGD inh inactive, PNC inhibitor inactive and ALDH1A1 block inconclusive.
COc1ccc(CCNC(=O)COC(=O)COc2ccc(Cl)cc2)cc1OC was read as ALDH1A1 block inactive.
`O=S(=O)(Nc1nc2c(s1)CCCC2)c1ccc(Br)cc1` gave HPGD inh inactive, PNC inhibitor inactive and ALDH1A1 block 13µM.
CCCc1nc2c(nnn2Cc2ccccc2F)c(=O)[nH]1 was read as HPGD inh 28µM, PNC inhibitor inactive and ALDH1A1 block inactive.
COc1ccc(-n2c(C)cc(C(=O)COC(=O)Cc3n[nH]c(=O)c4ccccc34)c2C)cc1 was read as HPGD inh inactive, PNC inhibitor inconclusive and ALDH1A1 block inactive.
CCCC1=C(C(=O)OCC)C(c2ccco2)C(C#N)=C(N)O1 (stereo unspecified) was read as ALDH1A1 block inactive.
`CCN(CC)S(=O)(=O)c1cccc(NC(=O)C(=O)c2c(-c3ccccc3)cc3ccccn23)c1` gave HPGD inh inactive, PNC inhibitor inactive and ALDH1A1 block inconclusive.
`O=C(CSCc1ccccc1)N=Nc1c(O)[nH]c2ccccc12` gave HPGD inh inactive, PNC inhibitor inactive and ALDH1A1 block inconclusive.
COc1cccc(-c2cnc(NCc3cc(Cl)ccc3O)n2C)c1 was read as HPGD inh inactive, PNC inhibitor inactive and ALDH1A1 block inconclusive.
C=C1CCC2[C@](C)(CO)C(O)CC[C@]2(C)C1C/C=C1/C(=O)OCC1O (stereo partly specified) was read as HPGD inh inactive and ALDH1A1 block inactive.
Screening CN(C)NC(=S)NC(=O)C12CC3CC(CC(C3)C1)C2 returned ALDH1A1 block 28µM.
`COc1ccc(CNC(=O)c2ccc(N3CCOCC3)c([N+](=O)[O-])c2)cc1` gave ALDH1A1 block inactive.
Screening O=C1COC(c2ccccc2)C2CCCCN12 (stereo unspecified) returned HPGD inh inactive, PNC inhibitor inconclusive and ALDH1A1 block inactive.
Screening CCCNC(=O)c1cccc(COc2ccccc2OC)c1 returned ALDH1A1 block inactive.
Screening Cc1cc(C)c2c(N)c(C(=O)N3CCCCCC3)sc2n1 returned HPGD inh 1.58µM, PNC inhibitor inactive and ALDH1A1 block inconclusive.
`Cc1cccc(C)c1NC(=O)CSCC(=O)c1ccc(O)c(O)c1` gave HPGD inh inactive, PNC inhibitor inconclusive and ALDH1A1 block inactive.
CCOc1cc(C=O)ccc1OCCSc1ccc(C)cc1 was read as HPGD inh 17.8µM, PNC inhibitor inactive and ALDH1A1 block inconclusive.
For CC(CCc1ccccc1)NC(=O)N1CCOCC1 (stereo unspecified) the results were HPGD inh inactive, PNC inhibitor inactive and ALDH1A1 block inactive.
Screening O=S(=O)(Nc1cccc2c1CCCC2)c1ccc(Cl)cc1 returned HPGD inh inactive, PNC inhibitor inactive and ALDH1A1 block inconclusive.
N#CC1=C(SCC(=O)NC2CC2)NC(=O)C(C#N)C12CCCCC2 (stereo unspecified) was read as HPGD inh inactive, PNC inhibitor inactive and ALDH1A1 block 12.6µM.
For CCc1nc(N2CCCCC2C)c2oc3ccccc3c2n1 (stereo unspecified) the results were HPGD inh inactive, PNC inhibitor inactive and ALDH1A1 block inconclusive.
Cc1ccc(NN2C(=O)C=C(c3ccccc3)C2=O)cc1 was read as ALDH1A1 block 16µM.
Screening Cc1ccc2c(c1)cc1c(=O)[nH]ncn12 returned HPGD inh inactive, PNC inhibitor inactive and ALDH1A1 block inconclusive.
Screening CCOC(=O)OCC1OC(CCc2ccccc2)CCC1Oc1ccc(OC)cc1 (stereo unspecified) returned ALDH1A1 block inactive[13.5 µM].
`CCc1cc2ccc(OC)cc2nc1SCC(=O)NNC(=O)c1ccco1` gave ALDH1A1 block 6.31µM.
Screening Nc1nc(SCc2ccccc2Cl)[nH]c(=O)c1-c1ccccc1 returned HPGD inh inactive, PNC inhibitor inconclusive and ALDH1A1 block inactive.
Cc1cc(C(=O)CN2C(=O)C3CC=CCC3C2=O)c(C)n1-c1ccccc1 (stereo unspecified) was read as HPGD inh inactive, PNC inhibitor inactive and ALDH1A1 block 22µM.
`Cn1c(SCc2ccccc2)nnc1C1CCCNC1` (stereo unspecified) gave HPGD inh inactive, PNC inhibitor -106.9 and ALDH1A1 block inactive.
`O=C(COC(=O)c1cccs1)c1ccc2c(c1)OCCO2` gave HPGD inh 15.8µM, PNC inhibitor inactive and ALDH1A1 block 17.8µM.
For Cc1[nH]c2c([N+](=O)[O-])cccc2c1C the results were ALDH1A1 block inactive.
Screening O=C(NC(=S)Nc1ccc(Cc2ccncc2)cc1)c1ccc(F)cc1 returned ALDH1A1 block 20µM.
CCOc1ccc2nc(NC(=O)CSC3=NCCS3)sc2c1 was read as HPGD inh inactive, PNC inhibitor inconclusive and ALDH1A1 block 25µM.
O=C(Nc1cc(S(=O)(=O)N2CCOCC2)ccc1O)c1ccc2c(c1)S(=O)(=O)c1ccccc1C2=O was read as ALDH1A1 block 1.1µM.
For C=CCNc1sc(C(=O)c2ccc(C)cc2)c(N)c1C#N the results were HPGD inh inactive, PNC inhibitor inactive and ALDH1A1 block inactive.
Screening COC(=O)C1(CCSC)NC(c2ccc(O)c(OC)c2)C2C(=O)N(c3ccc(C)cc3)C(=O)C21 (stereo unspecified) returned ALDH1A1 block inactive.
`CCCCNC(=O)C1CCCN1C(=O)Nc1ccccc1` (stereo unspecified) gave HPGD inh inactive, PNC inhibitor inconclusive and ALDH1A1 block inactive.
